Test results reported in PubChem BioAssay (NCI).
This is part of a sample that, as a whole, favours compounds with a hit. Of some 79,000 tested, about 15% had one in any assay. The source made the active and inactive calls. Rule as the data show it: active = growth inhibition above about 70%; inactive = the rest.

What was measured:
[1] = NCI Yeast Anticancer Drug Screen. Data for the rad52 strain (AID 147);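 also: 0% = growth of vehicle-treated control cultures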; details: S. cerevisiae rad52 mutant growth inhibition, stronger effect = higher value
Method in brief: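 DNA repair-defective yeast; compound exposure; growth scored against vehicle controls.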

[2] = NCI Yeast Anticancer Drug Screen. Data for the wt1 strain (AID 149);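 also: 0% = growth of vehicle-treated wt1 cultures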; details: S. cerevisiae wt1 strain (SPY 50644) growth inhibition, stronger effect = higher value
Method in brief: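 Growth inhibition read against vehicle controls after compound exposure of the wt1 yeast strain.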

[3] = NCI Yeast Anticancer Drug Screen. Data for the rad50EPP+ strain (AID 151);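 also: 0% = growth of vehicle-treated control cultures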; details: S. cerevisiae rad50 mutant strain, stronger effect = higher value
Method in brief: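 rad50EPP+ yeast treated with test compounds. Readout: growth vs vehicle control.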

[4] = NCI Yeast Anticancer Drug Screen. Data for the mgt1 strain (AID 153); details: S. cerevisiae mgt1 mutant growth inhibition, stronger effect = higher value
Method in brief: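 Growth inhibition relative to vehicle controls was scored for the mgt1 yeast strain after compound exposure.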

[5] = NCI Yeast Anticancer Drug Screen. Data for the rad50 strain (AID 155);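 also: 0% = growth of vehicle-only cultures of the same strain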; details: S. cerevisiae rad50 strain growth inhibition, stronger effect = higher value
Method in brief: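 Readout: growth inhibition relative to vehicle-treated cultures. Compound exposure was carried out in a genetically defined yeast strain deficient in DNA damage repair.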

[6] = NCI Yeast Anticancer Drug Screen. Data for the mec2-1 strain (AID 157); details: S. cerevisiae mec2-1 strain, stronger effect = higher value
Method in brief: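 Growth inhibition is read against vehicle-treated controls after compound exposure of the mec2-1 yeast strain, which is defective in DNA damage repair or cell cycle control.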

[7] = NCI Yeast Anticancer Drug Screen. Data for the rad14 strain (AID 159);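 also: 0% = growth of vehicle-treated control cultures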; details: S. cerevisiae rad14 strain growth inhibition, stronger effect = higher value
Method in brief: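 Growth inhibition vs vehicle controls; genetically altered yeast strain (DNA damage repair defect) treated with test compounds.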

[8] = NCI Yeast Anticancer Drug Screen. Data for the sgs1 mgt1 strain (AID 161);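 also: 0% = growth of cultures given vehicle only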; details: S. cerevisiae sgs1 mgt1 strain, stronger effect = higher value
Method in brief: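 Compounds are added to genetically altered yeast, and growth is compared with cultures given vehicle alone to give percent inhibition.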

[9] = NCI Yeast Anticancer Drug Screen. Data for the CLN2oe strain (AID 163);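 also: 0% = growth of vehicle-only control cultures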; details: S. cerevisiae CLN2oe strain, stronger effect = higher value
Method in brief: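 Compound-treated yeast; growth vs vehicle ctrl = % inhibition. Genetically altered strain (cell-cycle control).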

[10] = NCI Yeast Anticancer Drug Screen. Data for the cln2 rad14 strain (AID 165);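 also: 0% = growth equal to vehicle treated cultures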; details: S. cerevisiae cln2 rad14 strain, stronger effect = higher value
Method in brief: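 Growth inhibition, relative to vehicle-treated controls, is the read-out. The test organism is a yeast strain with defined genetic alterations, cln2 rad14.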

[11] = NCI Yeast Anticancer Drug Screen. Data for the bub3 strain (AID 167); details: S. cerevisiae bub3 mutant strain, stronger effect = higher value
Method in brief: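 Readout: yeast growth inhibition, expressed relative to vehicle-only wells. The test organism is a mutant strain from a panel with lesions in DNA repair or checkpoint genes.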

[12] = NCI Yeast Anticancer Drug Screen. Data for the sgs1 strain (AID 173);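 also: 0% = growth of vehicle-only control cultures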; details: S. cerevisiae sgs1 mutant, stronger effect = higher value
Method in brief: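 Compounds applied to genetically altered yeast; growth compared with vehicle-treated cultures to give % inhibition.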

[13] = NCI Yeast Anticancer Drug Screen. Data for the mlh1 rad18 strain (AID 175); details: S. cerevisiae mlh1 rad18 strain growth inhibition, stronger effect = higher value
Method in brief: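 Cells of a genetically altered yeast strain, deficient in DNA damage repair, were treated with compound. Their growth was then compared with that of vehicle-treated cultures to give inhibition.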

[14] = NCI Yeast Anticancer Drug Screen. Data for the rad18 strain (AID 177); details: S. cerevisiae rad18 mutant growth inhibition, stronger effect = higher value
Method in brief: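 Compounds are applied to a repair-deficient yeast strain, and growth is compared with that of vehicle-treated cultures to give percent inhibition.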

[15] = NCI Yeast Anticancer Drug Screen. Data for the wt2 strain (AID 169);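 also: 0% = growth of vehicle-treated yeast cultures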; details: S. cerevisiae wt2 strain growth inhibition, stronger effect = higher value
Method in brief: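 Compound exposure of yeast; growth compared with vehicle controls; inhibition reported.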

[16] = at 5.0 µM (retest, dose inferred, filed as 0.5)
[17] = at 50.0 µM (retest, dose inferred, filed as 5.0)

Measured: growth inhibition

Nc1ncc(-c2ccc(Br)cc2)s1
active: [1]; at 33.0 µM 92% | [1]; at 100.0 µM 98% | [2]; at 33.0 µM 92% | [2]; at 100.0 µM 98% | [3]; at 33.0 µM 93% | [3]; at 100.0 µM 97% | [4]; at 33.0 µM 95% | [4]; at 100.0 µM 98% | [5]; at 33.0 µM 91% | [5]; at 50.0 µM 89.5% | [5]; at 100.0 µM 97% | [6]; at 33.0 µM 92% | [6]; at 50.0 µM 93% | [6]; at 100.0 µM 98% | [7]; at 33.0 µM 93% | [7]; at 100.0 µM 97% | [8]; [17] 99% | [8]; at 50.0 µM 92.7% | [9]; at 33.0 µM 90% | [9]; at 100.0 µM 97% | [10]; [17] 99% | [10]; at 50.0 µM 90.3% | [11]; at 33.0 µM 82% | [11]; [17] 99% | [11]; at 50.0 µM 89.8% | [11]; at 100.0 µM 97% | [12]; at 33.0 µM 92% | [12]; at 100.0 µM 97% | [13]; at 50.0 µM 89.9% | [14]; at 33.0 µM 91% | [14]; at 100.0 µM 97%
inactive: [1]; at 1.2 µM 20% | [1]; at 3.7 µM 35% | [1]; at 11.0 µM 36% | [2]; at 1.2 µM 9% | [2]; at 3.7 µM 17% | [2]; at 11.0 µM 22% | [3]; at 1.2 µM 19% | [3]; at 3.7 µM 29% | [3]; at 11.0 µM 47% | [4]; at 1.2 µM 1% | [4]; at 3.7 µM -1% | [4]; at 11.0 µM 2% | [5]; at 1.2 µM 7% | [5]; at 3.7 µM 7% | [5]; [16] 51% | [5]; at 11.0 µM 13% | [5]; [17] 51% | [6]; at 1.2 µM -22% | [6]; at 3.7 µM -1% | [6]; [16] 53% | [6]; at 11.0 µM -15% | [6]; [17] 55% | [7]; at 1.2 µM -25% | [7]; at 3.7 µM -8% | [7]; at 11.0 µM -1% | [8]; [16] 18% | [9]; at 1.2 µM 21% | [9]; at 3.7 µM 3% | [9]; at 11.0 µM -7% | [10]; [16] 56% | [11]; at 1.2 µM -8% | [11]; at 3.7 µM -8% | [11]; [16] -18% | [11]; at 11.0 µM -11% | [12]; at 1.2 µM 19% | [12]; at 3.7 µM 26% | [12]; at 11.0 µM 34% | [13]; [16] 39% | [13]; [17] 55% | [14]; at 1.2 µM -29% | [14]; at 3.7 µM -30% | [14]; at 11.0 µM -16%

COc1cc(/C=N/Nc2nnc3c4ccccc4c4ncccc4c3n2)cc(OC)c1OC
inactive: [1]; at 1.2 µM 40% | [1]; at 3.7 µM 51% | [2]; at 1.2 µM -22% | [2]; at 3.7 µM -1% | [2]; at 11.0 µM -1% | [2]; at 33.0 µM 4% | [2]; at 100.0 µM 9% | [3]; at 1.2 µM 20% | [3]; at 3.7 µM 36% | [3]; at 11.0 µM 58% | [4]; at 1.2 µM 0% | [4]; at 3.7 µM 1% | [4]; at 11.0 µM 3% | [4]; at 33.0 µM 5% | [4]; at 100.0 µM 6% | [5]; at 1.2 µM 18% | [5]; at 3.7 µM 36% | [5]; [16] 4% | [5]; at 11.0 µM 66% | [5]; [17] 62% | [6]; at 1.2 µM 15% | [6]; at 3.7 µM 1% | [6]; [16] -2% | [6]; at 11.0 µM 3% | [6]; at 33.0 µM 9% | [6]; [17] -5% | [6]; at 50.0 µM 22.1% | [6]; at 100.0 µM 11% | [7]; at 1.2 µM -1% | [7]; at 3.7 µM 2% | [7]; at 11.0 µM 5% | [7]; at 33.0 µM 8% | [7]; at 100.0 µM 14% | [8]; [16] -5% | [8]; [17] -2% | [8]; at 50.0 µM 34% | [9]; at 1.2 µM -8% | [9]; at 3.7 µM -2% | [9]; at 11.0 µM -2% | [9]; at 33.0 µM -3% | [9]; at 100.0 µM 1% | [10]; [16] -7% | [10]; [17] -6% | [10]; at 50.0 µM 47.8% | [11]; at 1.2 µM -1% | [11]; at 3.7 µM -1% | [11]; [16] 1% | [11]; at 11.0 µM -4% | [11]; at 33.0 µM -11% | [11]; [17] -16% | [11]; at 50.0 µM 6.55% | [11]; at 100.0 µM -8% | [12]; at 1.2 µM 2% | [12]; at 3.7 µM 5% | [12]; at 11.0 µM 4% | [12]; at 33.0 µM 9% | [12]; at 100.0 µM 10% | [13]; [16] -25% | [13]; [17] -8% | [13]; at 50.0 µM 55.6% | [14]; at 1.2 µM 11% | [14]; at 3.7 µM 8% | [14]; at 11.0 µM 21% | [14]; at 33.0 µM 29% | [14]; at 100.0 µM 30%
active: [1]; at 11.0 µM 81% | [1]; at 33.0 µM 74% | [1]; at 100.0 µM 89% | [3]; at 33.0 µM 80% | [3]; at 100.0 µM 84% | [5]; at 33.0 µM 81% | [5]; at 50.0 µM 93% | [5]; at 100.0 µM 86%

CCCOC(=O)C(F)C(Br)C(=O)OCCC (stereo unspecified)
active: [1]; at 3.7 µM 89% | [1]; at 11.0 µM 96% | [1]; at 33.0 µM 96% | [1]; at 100.0 µM 99% | [2]; at 3.7 µM 95% | [2]; at 11.0 µM 98% | [2]; at 33.0 µM 97% | [2]; at 100.0 µM 99% | [3]; at 11.0 µM 94% | [3]; at 33.0 µM 98% | [3]; at 100.0 µM 98% | [4]; at 3.7 µM 90% | [4]; at 11.0 µM 97% | [4]; at 33.0 µM 98% | [4]; at 100.0 µM 99% | [5]; at 3.7 µM 90% | [5]; at 11.0 µM 97% | [5]; at 33.0 µM 97% | [5]; [17] 98% | [5]; at 50.0 µM 89.8% | [5]; at 100.0 µM 99% | [6]; at 1.2 µM 71% | [6]; at 3.7 µM 97% | [6]; at 11.0 µM 97% | [6]; at 33.0 µM 98% | [6]; [17] 100% | [6]; at 50.0 µM 92% | [6]; at 100.0 µM 99% | [7]; at 11.0 µM 97% | [7]; at 33.0 µM 97% | [7]; at 100.0 µM 100% | [8]; [17] 98% | [8]; at 50.0 µM 91.9% | [10]; [17] 70% | [10]; at 50.0 µM 90.7% | [11]; at 3.7 µM 82% | [11]; at 11.0 µM 93% | [11]; at 33.0 µM 96% | [11]; [17] 99% | [11]; at 50.0 µM 90.5% | [11]; at 100.0 µM 96% | [15]; at 3.7 µM 98% | [15]; at 11.0 µM 98% | [15]; at 33.0 µM 98% | [15]; at 100.0 µM 100%
inactive: [1]; at 1.2 µM 38% | [2]; at 1.2 µM 42% | [3]; at 1.2 µM 33% | [3]; at 3.7 µM 28% | [4]; at 1.2 µM 54% | [5]; at 1.2 µM 58% | [5]; [16] 44% | [6]; [16] 67% | [7]; at 1.2 µM 21% | [7]; at 3.7 µM 67% | [8]; [16] 21% | [10]; [16] 11% | [11]; at 1.2 µM 38% | [11]; [16] 30% | [15]; at 1.2 µM 57%
